Measurements as given in the supplement of paper PMC11482750.
± gives the standard deviation of the averaged measurements.

Compound: CCC1CCC(=O)O1 [γ-hexalactone]
Assay: control-subtracted net OSN firing rate; higher = stronger neuronal activation
Details: odorant dilution (vol/vol): 1/100
Procedure: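 Single sensillum recordings from olfactory sensory neurons. The neurons sit in the maxillary palp or antennal sensilla of D. melanogaster (wild type, mutants, or at1 empty-neuron lines expressing Or42a homologs or the A181D S307P mutant) and of four Scaptomyza species. Each odorant was given as a 1 s pulse from 20 µl loaded on filter paper at 1:100 vol/vol, diluted in mineral oil (γ-hexalactone in DMSO). Spikes were counted in a 0.5 s window starting 0.2 s after onset, background was subtracted, the count was doubled, and the mean solvent-control response was subtracted.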

Target	control-subtracted net OSN firing rate [spikes/s]
Canton-S ab10a	-0.4 ± 7.9
Or67dGal4; UAS-SflaOr42a3 at1	48.8 ± 19
Canton-S ab2a	-6.29 ± 11
Canton-S ab2b	6.86 ± 9.2
Or67dGal4, UAS-Sfla A181D S307P/+ at1	16.8 ± 14
Canton-S pb2b	-2.5 ± 3.8
Canton-S ai3b	-2.5 ± 6.8
Canton-S ab9b	-2.67 ± 12
Canton-S at4c	-6 ± 5.2
Canton-S ab7b	-2 ± 3.3
Or67dGal4, UAS-Sfla Or42a4 at1	6 ± 9.1
Canton-S ai2a	-2 ± 5.3
Canton-S ab1d	1.5 ± 5.5
Or67dGal4, UAS-Sfla Or42a4/+ at1	3.43 ± 6.4
Canton-S ab3b	-0.909 ± 7.1
Or67dGal4, UAS-Dmel Or42a at1	79 ± 40
Canton-S ab4a	2 ± 2
Canton-S ab7a	-7.5 ± 11
Or67dGal4, UAS-Sfla Or42a3 at1	38.3 ± 15
Canton-S at4a	-3 ± 3.5

Target	control-subtracted net OSN firing rate [spikes/s]
Canton-S ab1b	2.5 ± 8.5
Canton-S ab1c	1.5 ± 4.2
Canton-S ai3a	-1.5 ± 3.4
Canton-S at1	-2 ± 5.5
Canton-S pb1b	-7.71 ± 12
Canton-S ab4b	-4 ± 5.3
Or67dGal4, UAS-Sfla Or42a2 at1	-3.14 ± 2.5
Canton-S ai3c	0.5 ± 4.4
Canton-S ab9a	2.67 ± 7.6
Canton-S ab10b	-0.2 ± 5.2
Canton-S pb3b	-2 ± 8.5
Canton-S ab6a	3.33 ± 7
Or67dGal4; UAS-A181D S301P at1	42.6 ± 20
Canton-S ab3a	1.82 ± 8.3
Or67dGal4; UAS-SflaOr42a4 at1	50.9 ± 14
Canton-S ab8b	10 ± 5.8
Or67dGal4, UAS-Spal Or42a at1	95.8 ± 46
Canton-S pb2a	-7.5 ± 12
Canton-S ab5a	6.2 ± 8.2
Canton-S at4b	-2 ± 13
